PubChem BioAssay (NCATS)
Values joined by “and” are separate entries in the source; they are usually repeats but may differ in a detail not shown here. Equal entries are not always repeated. Records with an inconclusive call do not appear. Active and inactive are the calls of the source. Calls follow the shape of the dose curve; as a rule, active = well fitted curve in the direction sought with a large enough effect; inconclusive = small, poorly fitted or top-dose-only effect, or another doubt; inactive = no such curve, though single readings can be large; an effect the other way counts as inactive or inconclusive.

Assays:
[1] = test system: HEK293; test: Cytotoxic Profiling of Annotated Libraries Using Quantitative High-Throughput Screening (AID 1296008); details: Five cell lines viability, CellTiter-Glo ATP luminescence, 48-72 h; max response: active compounds read low; also: nearly all actives have a fitted effect of over 60% in size; as to max response: % is scaled to controls: 0 for no effect and ±100 for the full control effect
How it was run: (§1)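 Cells exposed to compounds for 48 or 72 hr at 37 degrees Celsius. Viability read as ATP-coupled luminescence with CellTiter-Glo after 10 min at room temperature.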

[2] = test system: HaCat; test: as above; details: Five cell lines viability, CellTiter-Glo ATP luminescence, 48-72 h; max response: active compounds read low
How it was run: as §1

[3] = test system: KB-3-1; test: as above; details: Five cell lines viability, CellTiter-Glo ATP luminescence, 48-72 h; max response: active compounds read low
How it was run: as §1

[4] = test system: NIH3T3; test: as above; details: Five cell lines viability, CellTiter-Glo ATP luminescence, 48-72 h; max response: active compounds read low
How it was run: as §1

[5] = test system: MCC-13; test: qHTS assay to identify novel small-molecules to repurpose for Merkel cell carcinoma treatment (AID 1296009); details: MCC and control cell lines, CellTiter-Glo viability, 72 h; series mostly up to 46 µM; also: nearly all actives have a fitted effect of over 60% in size
How it was run: (§2)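 Cells were incubated with compound for 72 hr at 37 degree celsius before CellTiter-Glo addition. Luminescence was normalized with no-cell wells as full cytotoxicity and DMSO as baseline.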

[6] = test system: MCC-26; test: as above; details: MCC and control cell lines, CellTiter-Glo viability, 72 h; series mostly up to 46 µM
How it was run: as §2

[7] = test system: MKL-1; test: as above; details: MCC and control cell lines, CellTiter-Glo viability, 72 h; series mostly up to 46 µM
How it was run: as §2

[8] = test system: UISO; test: as above; details: MCC and control cell lines, CellTiter-Glo viability, 72 h; series mostly up to 46 µM
How it was run: as §2

[9] = test system: C33A; test: Primary qHTS to identify gynecologic anti-cancer compounds using libraries of approved drugs and bioactive compounds (AID 1345084); details: Gynecologic cancer cell panel viability, ATPlite luminescence, 48 h; series mostly up to 57.5 µM; also: nearly all actives have a fitted effect of over 55% in size
How it was run: (§3)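 Luminescence from the ATPlite ATP-monitoring reagent indicates viable cell number; lower signal means cytotoxicity. Cells received compound 16 h after seeding and were exposed for 48 h across five concentrations.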

[10] = test system: CAOV3; test: as above; details: Gynecologic cancer cell panel viability, ATPlite luminescence, 48 h; series mostly up to 57.5 µM
How it was run: as §3

[11] = test system: CASKI; test: as above; details: Gynecologic cancer cell panel viability, ATPlite luminescence, 48 h; series mostly up to 57.5 µM
How it was run: as §3

[12] = test system: Es-2; test: as above; details: Gynecologic cancer cell panel viability, ATPlite luminescence, 48 h; series mostly up to 57.5 µM
How it was run: as §3

[13] = test system: CRL-7250; test: Cytotoxic Profiling of Annotated Libraries Using Quantitative High-Throughput Screening (AID 1296008); details: Five cell lines viability, CellTiter-Glo ATP luminescence, 48-72 h; max response: active compounds read low; also: nearly all actives have a fitted effect of over 60% in size; as to max response: % is scaled to controls: 0 for no effect and ±100 for the full control effect
How it was run: as §1

[14] = test system: HACAT; test: qHTS assay to identify novel small-molecules to repurpose for Merkel cell carcinoma treatment (AID 1296009); details: MCC and control cell lines, CellTiter-Glo viability, 72 h; at 44.8 µM (top of the series) unless noted; also: nearly all actives have a fitted effect of over 60% in size
How it was run: as §2

[15] = test system: MKL-2; test: as above; details: MCC and control cell lines, CellTiter-Glo viability, 72 h; series mostly up to 46 µM
How it was run: as §2

[16] = test system: WaGa; test: as above; details: MCC and control cell lines, CellTiter-Glo viability, 72 h; series mostly up to 46 µM
How it was run: as §2

[17] = test system: W2; test: qHTS profiling for inhibitors of Plasmodium falciparum proliferation (AID 504749); also: nearly all actives have a fitted effect of over 60% in size; details: P. falciparum in erythrocytes, SYBR Green DNA, 72 h; series mostly up to 28.7 µM
How it was run: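 Readout was DNA-dye fluorescence from lysed cultures, ex 485/em 535 nm. Parasitized red cells had grown 72 h with compound; data scaled between 0.29 uM artemisinin and DMSO wells and corrected using vehicle-only plates.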

[18] = test system: CRL-7250; test: qHTS assay to identify novel small-molecules to repurpose for Merkel cell carcinoma treatment (AID 1296009); details: MCC and control cell lines, CellTiter-Glo viability, 72 h; at 44.8 µM (top of the series) unless noted; also: nearly all actives have a fitted effect of over 60% in size
How it was run: as §2
Potency is read from the fitted curve at half-maximal effect.

CCO/N=C(\CC)C1=C(O)CC(c2c(C)cc(C)cc2C)CC1=O (stereo not given)
active: Potency [1] 24300 nM
inactive: max response [2] -8.94% | max response [3] -11.8% | max response [4] -12.4% | Potency [5] | Potency [6] | Potency [7] | Potency [8] | Potency [9] | Potency [10] | Potency [11] | Potency [12]

O=C(Nc1ccncc1)C(=O)c1cn(Cc2ccc(Cl)cc2)c2ccccc12
active: Potency [13] 296 nM | Potency [3] 46.9 nM | Potency [4] 52.6 nM

Nc1ccc(Cl)cc1N
inactive: max response [13] -5.38% | max response [2] -38.9% | max response [3] -2.75% | Potency [5] | Potency [6] | Potency [8] | Potency [10] | Potency [12]

N#C[C@H](O[C@@H]1O[C@H](CO[C@@H]2O[C@H](CO)[C@H](O)[C@H](O)[C@H]2O)[C@H](O)[C@H](O)[C@H]1O)c1ccccc1
active: Potency [1] 23500 nM

C[N+](C)(C)CC(=O)O
inactive: max response [2] 3.56% | max response [3] -11.7% and 3.15%

C=CCC1=C(C)C(OC(=O)C2C(C=C(C)C)C2(C)C)CC1=O (stereo not given)
active: Potency [1] 19300 nM
inactive: outcome [2] | max response [3] -7.18% | outcome [14] inactive [at 92 µM] | Potency [5] | Potency [6] | Potency [9] | Potency [11] | Potency [12]

CC1(C)CC/C(=C/c2ccc(Cl)cc2)C1(O)Cn1cncn1 (stereo not given)
inactive: max response [13] -5.73% | max response [3] -19.8% | max response [4] -11.7% | Potency [5] | Potency [6] | Potency [7] | Potency [15] | Potency [8] | Potency [9] | Potency [11] | Potency [12]

O=S(=O)(CC1CS1)c1ccc(Oc2ccccc2)cc1 (stereo not given)
inactive: max response [13] -6.75% | max response [2] 3.29% | max response [3] 0.22% | max response [4] -6.16% | Potency [5] | Potency [6]
active: Potency [7] 23500 nM | Potency [15] 16600 nM | Potency [16] 20900 nM

CC(C)[C@]12O[C@H]1[C@@H]1O[C@]13[C@]1(O[C@H]1C[C@H]1C4=C(CC[C@@]13C)C(=O)OC4)[C@@H]2O
active: Potency [13] 82 nM | Potency [2] 130 nM | Potency [3] 65.1 nM | Potency [4] 92 nM | Potency [9] 708 nM | Potency [11] 199 nM | Potency [12] 100 nM

CCCCCCCCCCCCCCCC[N+](C)(C)C
active: Potency [17] 6750 nM | Potency [13] 6680 nM | Potency [2] 2110 nM | Potency [4] 21100 nM | Potency [7] 944 nM | Potency [15] 750 nM | Potency [16] 2370 nM | Potency [10] 8910 nM | Potency [11] 20000 nM

CC=C(C)C(=O)O[C@H]1C(C)=C2[C@@H]3OC(=O)[C@@](C)(O)[C@@]3(O)[C@@H](OC(=O)CCC)C[C@](C)(OC(C)=O)[C@@H]2[C@@H]1OC(=O)CCCCCCC
active: Potency [13] 148 nM | Potency [2] 8330 nM | Potency [4] 18.7 nM | Potency [5] 1870 nM | Potency [6] 1320 nM | Potency [7] 11800 nM | Potency [15] 3720 nM | Potency [8] 235 nM | Potency [16] 1660 nM

CC(Cc1ccc(O)cc1)NCC(O)c1cc(O)cc(O)c1 (stereo not given)
inactive: max response [13] 3.52% | max response [2] -18.5% | max response [3] 6.39% | max response [4] -6.43% | Potency [5] | Potency [7] | Potency [15] | Potency [8] | Potency [16] | Potency [10] | Potency [11] | Potency [12]

CC(C)Oc1cccc(NC(=O)c2ccccc2C(F)(F)F)c1
active: Potency [13] 54500 nM | Potency [16] 38600 nM
inactive: max response [3] -12.9% | Potency [5] | Potency [6] | Potency [7] | Potency [11]

S=C(SSC(=S)N1CCCCC1)N1CCCCC1
inactive: max response [13] -1.9% | max response [3] -9.18% | Potency [11]
active: Potency [5] 168 nM | Potency [6] 133 nM | Potency [7] 133 nM | Potency [15] 94.4 nM | Potency [8] 94.4 nM

C=C[C@@H]1CN2CCC1C[C@H]2[C@H](O)c1ccnc2ccccc12 (stereo not given in full)
inactive: outcome [13] | max response [4] -22.5% | outcome [18] | Potency [5] | Potency [7] | Potency [15] | Potency [8] | Potency [16]

C[C@@H]1CC[C@@]2(OC1)O[C@H]1C[C@H]3[C@@H]4CC=C5C[C@@H](O[C@@H]6O[C@H](CO)[C@@H](O[C@@H]7O[C@@H](C)[C@H](O)[C@@H](O)[C@@H]7O)[C@H](O)[C@@H]6O[C@@H]6O[C@@H](C)[C@H](O)[C@@H](O)[C@@H]6O)CC[C@]5(C)[C@@H]4CC[C@]3(C)[C@@H]1[C@H]2C
active: Potency [13] 9350 nM | Potency [3] 8330 nM | Potency [4] 13200 nM | Potency [6] 10500 nM | Potency [15] 6620 nM

CCCN1CCO[C@@H]2c3cc(O)ccc3OC[C@@H]21
inactive: max response [13] -5.49% | outcome [3] | Potency [5] | Potency [6] | Potency [7] | Potency [8]

CC[C@@H]1[C@@H](C)O[C@@](O)([C@@H](C)[C@H](O)[C@H](C)[C@H]2OC(=O)C=CC=C[C@@H](C)[C@@H]([C@@H](C)[C@@H](O)[C@H](C)[C@@]3(O)C[C@H](O[C@H]4C[C@H](O)[C@H](O)[C@H](C)O4)[C@H](CC)[C@@H](C)O3)OC(=O)C=CC=C[C@@H]2C)C[C@H]1O[C@H]1C[C@H](O)[C@H](O)[C@H](C)O1
active: Potency [1] 1180 nM | Potency [2] 3320 nM | Potency [3] 5900 nM | Potency [4] 1660 nM | Potency [5] 16600 nM | Potency [6] 8330 nM | Potency [7] 14800 nM | Potency [8] 8330 nM | Potency [16] 2640 nM

COCC1(CO)C(=O)C2CCN1CC2 (stereo not given)
active: Potency [7] 2090 nM | Potency [16] 1320 nM
inactive: max response [13] -4.01% | outcome [2] | max response [3] 3.43% | outcome [14] | Potency [5] | Potency [6]

Cc1[nH]nc2ccc(-c3cncc(OC[C@@H](N)Cc4c[nH]c5ccccc45)c3)cc12
active: Potency [13] 935 nM and 2.06 µM | Potency [2] 1180 nM | Potency [3] 146 nM | Potency [4] 1.66 µM and 1.64 µM | Potency [5] 2350 nM | Potency [6] 3720 nM | Potency [15] 3720 nM | Potency [8] 235 nM | Potency [16] 833 nM | Potency [9] 316 nM | Potency [11] 2820 nM | Potency [12] 1780 nM
